In the library only some 3.4% were active in any assay of this set; here they are far more common.
MITF primary – human MITF inhibition, primary screen; O75030; AlphaScreen MITF homodimerization, bead proximity signal; inhibition, % at 2.6 µM; 0.91% of 650,000 active; AID 1259374; in the data active = inhibition above about 50%;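 note: 0% = vehicle wells with protein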
GPR151 activ – human GPR151 activation; 1% of 650,000 active; activation, % at 11.2 µM; Q8TDV0; PathHunter beta-arrestin GPR151 cells, luminescence; in the data active = activation above about 4.9%;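 note: 0% = median of compound wells and 100% = cells with positive control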
Target sequence (Q8TDV0 whole entry, looked up): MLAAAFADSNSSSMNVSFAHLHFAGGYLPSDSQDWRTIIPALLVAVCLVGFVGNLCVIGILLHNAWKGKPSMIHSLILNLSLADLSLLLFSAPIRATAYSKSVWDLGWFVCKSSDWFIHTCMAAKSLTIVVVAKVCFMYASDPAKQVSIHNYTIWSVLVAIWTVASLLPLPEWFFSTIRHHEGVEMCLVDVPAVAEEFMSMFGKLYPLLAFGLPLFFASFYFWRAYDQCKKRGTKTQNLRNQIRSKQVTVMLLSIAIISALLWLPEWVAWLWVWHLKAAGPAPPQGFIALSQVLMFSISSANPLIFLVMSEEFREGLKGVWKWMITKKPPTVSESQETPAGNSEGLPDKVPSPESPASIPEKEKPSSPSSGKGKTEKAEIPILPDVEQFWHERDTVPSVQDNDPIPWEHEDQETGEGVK
FBW7 activator – activators of human E3 ligase FBW7 | Q969H0 | 0.13% of 650,000 active | AlphaScreen FBW7–phospho-cyclin E peptide binding, activator screen | AID 1259310 | normalized activity (activation), % at 26.1 µM; in the data active = normalized activity above about 1.9%;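 note: purified mutant Fbw7 with reduced substrate affinity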
TEAD-YAP inh – TEAD-YAP interaction inhibition. HEK-TIYL cells, TEAD-Gal4/YAP UAS-luciferase luminescence. inhibition, % at 9.12 µM. 1.4% of 640,000 active; in the data active = inhibition above about 32%;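 note: 0% = median of test compound wells and 100% = reference inhibitor wells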
* marks the source's active call; other numbers are inactive results; nt = no result shown.

SMILES	MITF primary	GPR151 activ	FBW7 activator	TEAD-YAP inh
CCN1CCN(c2ncn(-c3ccc(Nc4nccc(-c5cc(N6CCOCC6)cc(C(F)(F)F)c5)n4)cc3)n2)CC1	7	-1	0	-6
Cc1cccc(NC(=O)/C(C#N)=C\c2ccccc2O)c1	11	0	0	-51
CCOC(=O)c1cccc(NC(=O)/C=C/c2ccccc2[N+](=O)[O-])c1	6	1	0	33*
O=C(Nc1ccc(S(=O)(=O)NCc2cccnc2)cc1)c1ccco1	6	0	2.1*	14
COc1cc(NC(=O)c2ccc(-c3ccc(C(=O)N4CCN(C)CC4)cc3)s2)cc(OC)c1OC	12	3	0	6
O=C(NCc1nnc(SCc2cccc(F)c2)o1)c1ccccc1	5	0	0	56*
c1ccc(-n2cnc3c(NCc4nc5ccccc5[nH]4)nc(Nc4ccncn4)nc32)cc1	8	-1	0	35*
Cc1nn(-c2ccccc2)c(Cl)c1C(=O)NCc1cccnc1	4	0	0	-2
O=C(Nc1cccc(-c2nc3ccc(NC(=O)c4cccnc4)cc3o2)c1)c1cccnc1	5	2	0	41*
CCc1ccc(-n2nc3cc(C)c(N)cc3n2)cc1	8	-1	1	-32
CC1CC(=O)C(C)N(C(C)C)C1 (centres undefined)	17	-1	0	-6
COc1cc(CN2CCCN(C)CC2)cc2c1OCO2	39	1	1	12
CC(C)Oc1ccc(CC(=O)c2ccc(O)cc2O)cc1	-3	-2	0	66*
Cc1ccccc1NC(=O)CSc1nc2cc3c(cc2cc1C#N)OCCO3	7	0	0	58*
CC1=CC(C)(C)N(S(=O)(=O)c2ccc(Br)cc2)c2ccc(C)cc21	-12	0	0	58*
COc1ccc(Br)cc1/C=N/Nc1nnc2c(n1)[nH]c1ccccc12	19	0	2.1*	-4
CCOc1cc(/C=N/NC(=O)c2ccccn2)ccc1OC(=O)c1ccccc1	26	-1	0	-27
CCCCOc1ccccc1NC(=O)c1cc(SC)ccc1Cl	-8	1	0	-1
CC1CCN(CC(=O)Nc2ccccc2N2CCCCC2)CC1	17	2	0	5
O=C(CN1CCCc2ccccc21)N/N=C/c1ccc(Cl)cc1	-7	0	0	36*
O=C(Oc1ccc(-c2ccccc2)cc1)c1cccc2c1NC(C(=O)O)C1CC=CC21 (centres undefined)	51*	0	0	-15
O=C1CCCN1CCCNc1nc(Nc2cnccn2)nc2c1ncn2-c1ccsc1	4	-1	0	75*
CCOc1ccc(N/C=C/C(=O)c2cccs2)cc1	17	0	1	37*
Cc1ccccc1C1CCN(CCNC(=O)CCC2(Cc3ccco3)CCC(=O)N2)C1 (centres undefined)	-15	-2	0	-3
O=c1[nH]c(/C=C/c2ccccc2Cl)nc(O)c1[N+](=O)[O-]	9	-1	0	6
SMILES	MITF primary	GPR151 activ	FBW7 activator	TEAD-YAP inh
CCNC(=O)[C@@H]1C[C@@H](NCc2cccc(F)c2)CN1Cc1cccc(Cl)c1	-5	0	0	-13
c1ccc(CSc2nn3cnnc3s2)cc1	-8	0	0	58*
COc1ccc(Br)c(C(=O)N/C(=C/c2cccc([N+](=O)[O-])c2)C(=O)Nc2cc(Cl)ccc2C)c1	-7	0	0	10
COc1ccc2cc(-c3cc(C(=O)N4CCN(CCO)CC4)c4ccccc4n3)ccc2c1	-1	-1	0	70*
CC(C)Oc1ccc(C(=O)Nc2cccc(F)c2)cc1	15	-7	1	43*
Cc1ccc(C(=O)Nc2ccc(N3CCC(NC4CCOC4)CC3)cc2)c(C)c1 (centres undefined)	-2	1	0	13
CCc1ccc(NS(=O)(=O)c2c[nH]c(C(=O)OC)c2)cc1	-1	1	0	16
OC1CCN(c2ccc(Nc3nccc(-c4cncc(N5CCOCC5)c4)n3)cc2)CC1	11	0	0	62*
Cc1ccc(S(=O)(=O)N(CC(=O)N2CCN(C)CC2)Cc2cccc(Cl)c2)cc1	20	-1	0	12
CCc1ccccc1NC(=O)c1ccc(SCc2ccc(OC)cc2)c([N+](=O)[O-])c1	-5	-1	0	1
COc1cc([N+](=O)[O-])ccc1NC(=O)Nc1cccc(NC(C)=O)c1	-15	0	0	14
C=CCn1c(SCC(=O)Nc2ccc(F)cc2F)nnc1-c1ccccc1O	-7	0	0	48*
Cc1ccc(C(=O)/C=C/C=C/C=C/N(C)C)o1	16	-1	0	-4
O=C(c1ccc(Cn2nnc3ccccc3c2=O)cc1)N1CCc2ccccc2C1	-7	0	0	2
CCc1ccc2nc(SCC(=O)N3CCOCC3)c(C#N)cc2c1	-1	-1	0	-72
CC(=O)NC(C(=O)NC(Cc1ccccc1)C(N)=O)C(C)C (centres undefined)	8	1	2.0*	-1
CCN(CC)C(=O)Sc1nc2ccccc2s1	25	-6	0	44*
CCC(=O)NC(c1ccco1)c1cc(Cl)c2cccnc2c1O (centres undefined)	38	0	0	37*
Cc1cc2nc3c(=O)[nH]c(=O)[nH]c3nc2c([N+](=O)[O-])c1N	68*	1	-1	2
c1cc(-c2ccnc(Nc3ccc(-n4cnc(N5CCOCC5)n4)cc3)n2)cc(N2CCOCC2)c1	-7	1	0	43*
Cc1cc2ncn(C(=O)c3c(-c4c(Cl)cccc4Cl)noc3C)c2cc1C	9	0	2.4*	-10
O=C1NC(=O)/C(=C\c2ccc(N3CCOCC3)cc2)N1	6	1	0	5
Cc1cccc(NS(=O)(=O)c2ccc(NC(=O)c3ccc([N+](=O)[O-])cc3)cc2)c1	-7	3	0	35*
Cc1nc2cc(NCc3nc4ccccc4n3C)ccc2n1C	9	-11	1	81*
COC(=O)c1c(NC(=O)/C=C\C(=O)O)sc(Cc2ccccc2)c1C	-5	0	0	32*
SMILES	MITF primary	GPR151 activ	FBW7 activator	TEAD-YAP inh
CC(C)COc1ccc(C(=O)N/C(=C\c2ccc(Cl)cc2)C(=O)NCCC(=O)O)cc1	24	0	0	6
COc1ccc(S(=O)(=O)N2CCN(c3cc(-n4cccn4)ncn3)CC2)cc1C	-15	3	0	33*
COCCCNC(=O)c1c(NC(=O)Cc2coc3ccc(C)cc23)sc2c1CCCC2	9	2	0	48*
CCOC(=O)C1=C(C)N=c2s/c(=C/c3c(C)[nH]c4ccccc34)c(=O)n2C1c1cccs1 (centres undefined)	-9	-2	0	0
COc1ccccc1NCC(=O)n1ccc(C)n1	20	1	0	-9
CN(C)c1ccc(/C=C(\C#N)c2nc3ccccc3s2)o1	-4	0	0	53*
CCCC(=O)NC(c1ccc(F)cc1)c1ccc2cccnc2c1O (centres undefined)	31	-1	-1	86*
COc1ccc(COC(=O)C2=C(C)NC3=C(C(=O)CC(C)(C)C3)C2c2ccc(OC)cc2)cc1 (centres undefined)	-7	1	0	3
CC1(C)C2CC=C(COCC(O)CNCc3ccccc3F)C1C2 (centres undefined)	27	-1	0	-4
COc1ccc(C2NCCc3c2[nH]c2ccccc32)cc1OC (centres undefined)	7	0	0	8

From PubChem BioAssay
